Experimental data reported in PubChem BioAssay AID1347076 (National Center for Advancing Translational Sciences (NCATS), 2019).
About 13,000 (3.2%) of roughly 400,000 compounds were called active. Not shown: some 18% with an inconclusive outcome. Calls come from the whole dose curve; as a rule, active = well fitted cell-killing curve with a large enough effect; inconclusive = small, poorly fitted or top-dose-only effect, or effect the other way; inactive = flat fitted curve, though single readings scatter. The sample as a whole holds a higher share of actives than the screen did.

assay: qHTS assay for MDR1-selective chemotherapeutics: Primary screen using the drug-selected MDR subline cells KB-V1; conditions: KB-V1 MDR cells viability, CellTiter-Glo, 72 h; series mostly up to 46.1 µM; activity change, negative = cytotoxicity: at the top concentration; note: nearly all actives have a fitted effect of over 60% in size
Source text: A prime difficulty in effectively treating cancer is the development of cellular resistance to multiple structurally unrelated anticancer drugs, a phenomenon known as multidrug resistance (MDR). […] Numerous strategies to overcome P-gp-mediated MDR have been explored, including the design of drugs that evade recognition and efflux, and development of inhibitors to block efflux and restore drug accumulation. […] An alternative approach is to exploit resistance by identifying drugs that target MDR cells over the non-resistant parental cells from which they were selected. […] The development of MDR1-selective agents represents a new strategy for resolving multidrug resistance, as it remains a long-standing clinical challenge for cancer chemotherapy.
Our goal is to identify compounds that selectively kill P-gp-expressing MDR cells. We will identify MDR1-selective compounds by comparing toxicity of compounds in the screening library against parental, drug-naive (KB-3-1) adenocarcinoma cells as well as their drug-selected MDR sub-line (KB-V1). The differential toxicity of compounds against these two cell lines will be used to identify MDR1-selective compounds, whose cytotoxicity is potentiated, rather than diminished, by P-gp expression. This assay will be utilized to conduct a quantitative high-throughput screen (qHTS) in collaboration with the NIH Chemical Genomics Center to identify selective agents, and probe hits arising from the screen will be validated using secondary assays and characterized through a well-established follow-up research program. This screen was run against the entire NCGC library collection of about 400,000 compounds.
NIH Molecular Libraries Probe Production Network [MLPCN]
NIH Chemical Genomics Center [NCGC]
PI: Michael Gottesman, National Cancer Institute, NIH
Briefly, 5 microL of media containing either KB-V1 cells (columns 1-2, 4-48) are dispensed into Greiner white, treated solid-bottom 1536-well assay plates (media-only control is added to column 3). Compounds are then transferred via Kalypsys pin tool equipped with 1536-pin array (10 nL slotted pins, V&P Scientific, San Diego, CA). Following addition of compound, the plates are incubated at 37 degrees C for 72 hours. CellTiter-Glo (2.5 µL/well) is then added, and the plates are read in a ViewLux reader (Perkin-Elmer, clear luminescence filter, 1 second exposure, 1x binning) following a 10 minute incubation. All cells are dispensed in DMEM phenol-red free media containing 10% FBS.
Library plates were screened starting from the lowest and proceeding to the highest concentration. Vehicle-only plates, with DMSO being pin-transferred to columns 5-48, will be inserted uniformly at the beginning and the end of each library in order to monitor and record any shifts in the background, which can be affected by reagent dispensers or loss in enzyme activity over time. Screening data will be corrected, normalized, and concentration-effect relationships will be derived by using publicly-available NCGC, NCATS curve fitting algorithms (http://ncgc.nih.gov/pub/openhts).
% is set by controls: 0 for no effect and ±100 for the full control effect; potency is the fitted concentration of half-maximal effect.

| SMILES | activity change, negative = cytotoxicity | Potency |
| --- | --- | --- |
| CCN1C(=O)NC(=O)C2(CCCC2)C1=O | -10.5% (inactive) | – |
| O=c1c2ccccc2[nH]c(=S)n1-c1cccc(Cl)c1 | -10.3% (inactive) | – |
| CC/C(=N\NC(=O)c1ccccc1O)c1c(O)n(Cc2ccccc2)c(=O)[nH]c1=O | 0.222% (inactive) | – |
| CC(C)(C)c1ccc(OC(=O)N2CCCCC2)cc1 | 17.3% (inactive) | – |
| CCOC(=O)CNC(=O)N1Cc2cc(N3CCCCC3)ccc2-n2nncc2C1 | – | inactive |
| c1ccc(C(CN2CCCCC2)c2ccccc2)cc1 | 3.49% (inactive) | – |
| CC1CCC(N(C)C2CCN(C)CC2)CC1 (stereo unspecified) | 4.09% (inactive) | – |
| CCn1cc(CN2CCCC(C(=O)c3cccc(C(F)(F)F)c3)C2)cn1 (stereo unspecified) | 4.08% (inactive) | – |
| c1ccc2c(c1)[I+]c1ccccc1-2 | – | 16.4 µM (active) |
| Cc1nn(-c2ccccc2)c(C)c1NC(=O)COC(=O)Cc1ccccc1 | -1.45% (inactive) | – |
| O=C1CC(=O)N(Cc2ccccc2)C(=O)N1CCCCCCN1C(=O)CC(=O)N(Cc2ccccc2)C1=O | -0.0512% (inactive) | – |
| Cc1ccc(N2C(=O)NC(=O)C(CCc3ccncc3)(Cc3cccc(Cl)c3Cl)C2=O)cc1 (stereo unspecified) | 0% (inactive) | – |
| COc1cccc(C(=O)N2C[C@H]3C[C@@H](C2)c2cccc(=O)n2C3)c1 | 14.6% (inactive) | – |
| O=C1NC(=O)C(CCOc2ccccc2)(CCc2ccccc2)C(=O)N1 | -5.14% (inactive) | – |
| C[N+]12CN3CN(CN(C3)C1)C2 | 1.35% (inactive) | – |
| COC(=O)CN(CCCl)P1(=O)OCCCN1CCCl (stereo unspecified) | -18.1% (inactive) | – |
| CCC(C)n1c(O)c(/C=N/Nc2nc3c(c(=O)n(C)c(=O)n3C)n2C)c(=O)[nH]c1=S (stereo unspecified) | -12.1% (inactive) | – |
| CC(C)Nc1nc(Cl)nc(NC(C)C)n1 | 0% (inactive) | – |
| CC(=NCC1CCCO1)c1c(O)n(-c2ccccc2)c(=O)[nH]c1=O (stereo unspecified) | 20.8% (inactive) | – |
| CCC(C)(O)C(=O)OC1C(=O)OC2CC3C(C)=CC(=O)C(O)C3(C)C3C4(O)OCC23C1C(C)C4O (stereo unspecified) | – | 11.6 µM (active) |
| CN(C)CCCN=Cc1c(O)n(Cc2ccco2)c(=O)[nH]c1=O | -0.606% (inactive) | – |

| SMILES | activity change, negative = cytotoxicity | Potency |
| --- | --- | --- |
| O=c1[nH]c2ccccc2n1C1CCN(C(c2ccnc3ccccc23)c2nnnn2Cc2ccccc2)CC1 (stereo unspecified) | -0.478% (inactive) | – |
| O=C(CCC(=O)N1C[C@H]2C[C@@H](C1)c1cccc(=O)n1C2)NCc1ccccc1C(F)(F)F | -0.253% (inactive) | – |
| CC1([N+](=O)[O-])COP(=O)(Nc2ccc(F)cc2)OC1 (stereo unspecified) | -1.71% (inactive) | – |
| Cn1cc(C(=O)OCC(=O)N2CCCC2)c2ccccc21 | – | 23.1 µM (active) |
| CC(=O)NCC1=C(c2ccc3ccccc3c2)C[C@@H]2CC[C@H]1N2Cc1ccco1 | -2.27% (inactive) | – |
| CCCCC(=O)N/N=C/c1c(O)n(CCC2=CCCCC2)c(=O)[nH]c1=O | 9.8% (inactive) | – |
| c1cc2c(c(NC3=NCCCS3)c1)CCCC2 | -16.7% (inactive) | – |
| CC12CCC(O)CC1CCC1C2CCC2(C)C(C(=O)CC(O)C(F)(F)F)CCC12 (stereo unspecified) | – | 23.1 µM (active) |
| CC1CC=CCC12C(=O)NC(=S)NC2=O (stereo unspecified) | 26.6% (inactive) | – |
| O=C(NCC1=C(c2ccc3ccccc3c2)C[C@@H]2CC[C@H]1N2Cc1ccco1)c1cccs1 | -8.15% (inactive) | – |
| CC(=O)OC1C2(CC3N4C(=O)C5(CO)SSC4(CC31O)C(=O)N5C)OC(C)C(C)(C)C2=O (stereo unspecified) | – | 2.31 µM (active) |
| NC(=O)Cn1cc(C(=O)c2ccccc2F)c2ccccc21 | 0% (inactive) | – |
| COc1ccc2c(c1)NP(=S)(c1ccccc1)N2 (stereo unspecified) | 4.13% (inactive) | – |
| O=C(c1cc2nc(-c3ccccc3)cc(-c3ccccc3)n2n1)N1CCC2(CC1)OCCO2 | – | 25.9 µM (active) |
| Cc1ccccc1NC(=O)COC(=O)c1cc(C)n(C2CC2)c1C | – | 13 µM (active) |
| C[C@]12CCC3C(CC[C@H]4[C@H](O)[C@H](O)CC[C@]34C)C1CCC2=O (stereo partly specified) | 12% (inactive) | – |
| O=c1c2ccccc2nc(CBr)n1-c1ccc(Cl)cc1 | -12% (inactive) | – |
| Cc1ccc(OC(=O)N(C)C[C@@H]2OCc3cnnn3CCCC(=O)N([C@H](C)CO)C[C@@H]2C)cc1 | 5.62% (inactive) | – |
| CC(=O)C1(O)CCC2C3CCC4=C(Cl)C(=O)CCC4(C)C3CCC21C (stereo unspecified) | -9.43% (inactive) | – |
| Cc1cc(C(=O)OCC(=O)Nc2c(F)cccc2F)c(C)n1C1CC1 | 13.9% (inactive) | – |
| CCOC(=O)CC(SP1(=S)OCC2(CCCCO2)C(C2CCCCO2)O1)C(=O)OCC (stereo unspecified) | -5.39% (inactive) | – |

| SMILES | activity change, negative = cytotoxicity | Potency |
| --- | --- | --- |
| N#Cc1ccc(Cn2cc(C(=O)c3ccco3)c3ccccc32)cc1 | – | 18.4 µM (active) |
| CCCOC(=O)C1C2c3ccccc3C(c3ccccc32)C1C(=O)O (stereo unspecified) | 5.49% (inactive) | – |
| CC(Cc1ccccc1)NCCC(c1ccccc1)c1ccccc1 (stereo unspecified) | – | 14.6 µM (active) |
| CCC(=NCc1ccco1)c1c(O)n(Cc2ccccc2)c(=O)[nH]c1=O | – | 3.66 µM (active) |
| COc1ccc(NC(=O)N2Cc3ccccc3-n3nncc3C2)cc1 | 0.781% (inactive) | – |
| O=C(Nc1cccc2ccccc12)N1CCC2(CC1)OCCO2 | 12.5% (inactive) | – |
| C/C(=N/O)c1ccc2ccc3ccccc3c2c1 | – | 3.26 µM (active) |
| CC(C)(C)c1ccc(CN2C(=O)CN=C(c3ccccc3)c3ccccc32)cc1 | – | 16.4 µM (active) |
| CCc1ccc(OCC(=O)N2CCN(CC(=O)Nc3ccccc3Cl)CC2)cc1 | 1.08% (inactive) | – |
| CN(C)C(=O)Oc1ccc2c(c1)O/C(=C\c1ccccc1)C2=O | 27.1% (inactive) | – |
| O=C(N/N=C/c1c(O)n(Cc2ccccc2)c(=O)[nH]c1=O)c1ccccc1 | 3.77% (inactive) | – |
| CC1C2Cn3c(nc4ccccc43)C1N(C)O2 (stereo unspecified) | 10.3% (inactive) | – |
| S=C(NCCc1ccccc1)N1Cc2cc(N3CCOCC3)ccc2-n2nncc2C1 | -17% (inactive) | – |
| CC(C)c1ccc(OCC(=O)N2CCCN(C)CC2)cc1 | -16.3% (inactive) | – |
| Cc1ccc(-c2cc(C(=O)N3CCC4(CC3)OCCO4)no2)cc1 | 0% (inactive) | – |
| CSCCC(c1nnnn1C(C)(C)C)N1CCC(n2c(=O)[nH]c3ccccc32)CC1 (stereo unspecified) | -15.9% (inactive) | – |
| N#Cc1c(Cl)c(Cl)c(Cl)c(C#N)c1Cl | 8.82% (inactive) | – |
| COC(=O)C1=C(c2ccc(-c3ccccc3)c(F)c2)C[C@@H]2CC[C@H]1N2C(=O)NCc1ccc(F)cc1 | – | 20.6 µM (active) |
| O=C1NCN(c2ccccc2)C12CCN(C(c1cccs1)c1nnnn1C1CCCCC1)CC2 (stereo unspecified) | -0.777% (inactive) | – |
| CCOC(=O)c1c(-c2ccccc2)oc2ccc(OC(=O)N(C)C)cc12 | – | 16.4 µM (active) |
| Cc1cccc(OP(=O)(Oc2cccc(C)c2)OC(c2ccccc2)C(F)(F)F)c1 (stereo unspecified) | -8.19% (inactive) | – |

| SMILES | activity change, negative = cytotoxicity | Potency |
| --- | --- | --- |
| O=C1C2CCN(CC2)C1(CO)CO | 15.5% (inactive) | – |
| COC1=C[C@@H]2[C@@H]3Cc4ccc(OC)c(O)c4[C@]2(CCN3C)CC1=O | -0.303% (inactive) | – |
| c1ccc(N2Cc3ccccc3-n3nncc3C2)nc1 | 3.38% (inactive) | – |
| C[C@H]1CN([C@@H](C)CO)C(=O)CCCn2nncc2CO[C@H]1CN(C)C(=O)Oc1ccccc1 | 90.2% (inactive) | – |
| CC(CC(C#N)(c1ccccc1)c1ccccc1)N1CCCCC1 (stereo unspecified) | -5.22% (inactive) | – |
| c1cc2c(cc1C1OCC3C(c4ccc5c(c4)OCO5)OCC13)OCO2 (stereo unspecified) | 0% (inactive) | – |
| CN1CCN(C(=S)SCC(=O)Nc2ccc(Cl)cc2C(=O)c2ccccc2)CC1 | – | 5.17 µM (active) |
| Cc1cccc(NC(=O)OC2CN3CCC2CC3)c1 (stereo unspecified) | -1.06% (inactive) | – |
| O=P(OC1=CCCCC1)(c1ccccc1)c1ccccc1 | 0.378% (inactive) | – |
| OCC#CC[N+]1(CC#Cc2ccccc2)CCCC1 | 26.7% (inactive) | – |
| CCCCCCN=C(CC)c1c(O)n(CCCC)c(=O)[nH]c1=O | – | 5.17 µM (active) |
| CCCCCn1c(=O)c(C(=O)Nc2c(C)n(C)n(-c3ccccc3)c2=O)c(O)c2ccccc21 | – | 2.06 µM (active) |
| CC(=O)Nc1ccccc1C(=O)OCC(=O)c1cccc2ccccc12 | 0% (inactive) | – |
| C[C@]12CCC3C(CC[C@H]4C[C@@H](O)CC[C@]34C)C1C[C@@H](O)[C@H]2O (stereo partly specified) | 16% (inactive) | – |
| COc1cc(C(=O)N2Cc3ccc(Br)cc3-n3nncc3C2)cc(OC)c1OC | -27.6% (inactive) | – |
| CCC(=NCCCO)c1c(O)n(-c2ccc(OC)cc2)c(=O)[nH]c1=O | -9.87% (inactive) | – |
| Cc1cc(-c2ccc(N)c(C)c2)ccc1N | -4.88% (inactive) | – |
| O=C(c1ccccc1[N+](=O)[O-])N1CCC2(CC1)OCCO2 | 0% (inactive) | – |
